Test results reported in PubChem BioAssay AID590 (National Center for Advancing Translational Sciences (NCATS), 2007).
The whole screen tested about 59,000 compounds, of which about 6,500 (11%) were called active. Not shown: some 15% with an inconclusive outcome. Cut-off read from the data, not from the text of the source: active = max dye-equivalent concentration above about 10 nM; inconclusive = mostly about 1.1 nM to 9.6 nM; inactive = weaker than that. Many of the other results were omitted from the sample, so actives are more common in it than they were.

Experiment: qHTS Assay for Spectroscopic Profiling in A350 Spectral Region
Conditions: Compound autofluorescence, 340/450 nm, Alexa 350 dye-equivalents; hits give high values
In the case of `CS(=O)(=O)N1CCC2(CCN(c3ccncc3)CC2)CC1`, the max dye-equivalent concentration is reported as “inactive”.
In the case of `COc1cc(C2C(C#N)=C(C)NC3=C2C(=O)CC(C)(C)C3)ccc1O` (stereo not given), the max dye-equivalent concentration is reported as 17 nM (active).
For `CC(=O)Oc1ccc2c(C)c(CC(C)O)c(=O)oc2c1` (stereo not given), the max dye-equivalent concentration was 21000 nM (active).
In the case of `COc1cc(C2C(C(=O)c3ccc(C)o3)=C(O)C(=O)N2Cc2cccnc2)ccc1O` (stereo not given), the max dye-equivalent concentration is reported as “inactive”.
For `O=C(Nc1c(Cl)cccc1Cl)C1CCC1`, the max dye-equivalent concentration was “inactive”.
For `Cc1ccc(C)c(S(=O)(=O)N2CC(=O)Nc3ccccc32)c1`, the max dye-equivalent concentration was “inactive”.
In the case of `CCC(=O)Nc1ccc(C(=O)CSc2nnc(CNc3ccc(Cl)cc3)o2)cc1OC`, the max dye-equivalent concentration is reported as “inactive”.
With `COc1ccc(N2C(=O)CN=C2Nc2cccc(C)c2C)cc1OC` the max dye-equivalent concentration was “inactive”.
With `COc1ccccc1CNc1cc(-c2ccccc2CN(C)C)ncn1` the max dye-equivalent concentration was “inactive”.
With `Cc1ccsc1C(C(=O)NC1CCCCC1)N(C(=O)Cc1cccs1)C1CC1` (stereo not given) the max dye-equivalent concentration was “inactive”.
For `COCCCn1c2nc3ccccc3nc2c2c(=O)n(Cc3ccc(Cl)cc3)c(C)nc21`, the max dye-equivalent concentration was 380 nM (active).
With `c1csc(CN2CCN(Cc3cccs3)C2c2cccs2)c1` the max dye-equivalent concentration was “inactive”.
For `CCCCn1c(SCC(=O)NCCc2ccc(OC)c(OC)c2)nc2c1c(=O)n(C)c(=O)n2C`, the max dye-equivalent concentration was “inactive”.
For `O=C(CSc1nnc(-c2ccc(NS(=O)(=O)c3ccccc3)cc2)o1)NCC1CCCO1` (stereo not given), the max dye-equivalent concentration was “inactive”.
With `CCN1C(=O)C(C(=O)NC(C)c2ccccc2)C2CC1(C)Oc1ccccc12` (stereo not given) the max dye-equivalent concentration was “inactive”.
For `O=C(c1csnn1)N1CCC[C@@]2(CCN(Cc3nccs3)C2)C1`, the max dye-equivalent concentration was “inactive”.
In the case of `COc1ccc(OCC(=O)N2CCN(C(=O)c3cccs3)CC2)cc1`, the max dye-equivalent concentration is reported as “inactive”.
With `Oc1c(CN2CCOCC2)ccc(CN2CCOCC2)c1O` the max dye-equivalent concentration was “inactive”.
With `N#C/C(=C\c1ccc(O)c(O)c1)C(=O)NCc1ccccc1` the max dye-equivalent concentration was “inactive”.
For `CC(C)(CNCC(O)c1ccccc1)N1CCOCC1` (stereo not given), the max dye-equivalent concentration was “inactive”.
With `Cn1c(=O)cc(SCC(=O)N2CCN(C(=O)c3ccco3)CC2)c2ccccc21` the max dye-equivalent concentration was “inactive”.
In the case of `Cc1ccc(NC(=O)c2nc[nH]c2C(=O)N2CCCCC2)c(C(=O)c2ccccc2)c1`, the max dye-equivalent concentration is reported as “inactive”.
With `CCOc1ccc(CNC(=O)C2CC(=O)N(C3CCCC3)C2)cc1OC` (stereo not given) the max dye-equivalent concentration was “inactive”.
For `CSCCC(NC(=O)c1ccc(=O)n(C)n1)c1nc2ccccc2[nH]1` (stereo not given), the max dye-equivalent concentration was “inactive”.
In the case of `CC(C)OCCCNC(=O)C1CC(=O)N(C2CCCCCCC2)C1` (stereo not given), the max dye-equivalent concentration is reported as “inactive”.
With `O=C(c1cccnc1NCc1ccccc1)N1CCOCC1` the max dye-equivalent concentration was “inactive”.
For `Cc1ccc(Oc2ccc(N)cc2)cc1`, the max dye-equivalent concentration was “inactive”.
For `O=C(OCC(=O)N1CCN(C(=O)c2ccco2)CC1)c1ccccc1Cc1ccccc1`, the max dye-equivalent concentration was “inactive”.
For `CCOc1nc(OCC)nc(-n2cc(-c3ccccc3)nn2)n1`, the max dye-equivalent concentration was “inactive”.
For `COC(=O)COc1ccc2oc(=O)cc(C)c2c1`, the max dye-equivalent concentration was 28 nM (active).
